Laboratory results taken from PubChem BioAssay (NCI).
Compounds without any hit were thinned out: in the full panel of roughly 83,000, 20% have a hit.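 Single-concentration screen, 48 h exposure, 96-well plates. Endpoint: percent growth. Below 10 = active.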 Unmarked numbers belong to inactive results. Calls of active or inactive are those of the source. Where a SMILES comes first, the peptide text is derived from it. Bridges are numbered along the chain shown (N, C = ends). [ ]: non-standard residue; d: D form. The star is where a group is joined. ξ: configuration not given here. ξNMePhe(4-NMe2) = CNC(Cc1ccc(N(C)C)cc1)C(=O)O; Picolinoyl(3-OH) = O=C(c1ncccc1O)*; ξPip(4-oxo) = O=C1CCNC(C(=O)O)C1; Phg = N[CH](C(=O)O)c1ccccc1; Abu = CC[CH](N)C(=O)O

How the values were obtained:
Assay in all cases: NCI-60 one-dose screen, 48 h (100 = growth as untreated, 0 = no growth, -100 = all killed)
Settings in all cases: 10 µM
SR leukemia = test system: SR leukemia
RPMI-8226 leukemia = test system: RPMI-8226 leukemia
OVCAR-4 ovarian = test system: OVCAR-4 ovarian
SK-OV-3 ovarian = test system: SK-OV-3 ovarian
IGROV1 ovarian = test system: IGROV1 ovarian
OVCAR-3 ovarian = test system: OVCAR-3 ovarian
NCI/ADR-RES ovarian = test system: NCI/ADR-RES ovarian
OVCAR-8 ovarian = test system: OVCAR-8 ovarian
OVCAR-5 ovarian = test system: OVCAR-5 ovarian
HS 578T breast = test system: HS 578T breast

Compound	growth (SR leukemia)	growth (RPMI-8226 leukemia)	growth (OVCAR-4 ovarian) [%]	growth (SK-OV-3 ovarian)	growth (IGROV1 ovarian)	growth (OVCAR-3 ovarian)	growth (NCI/ADR-RES ovarian)	growth (OVCAR-8 ovarian) [%]	growth (OVCAR-5 ovarian)	growth (HS 578T breast)
COc1cc2c(cc1O)CC[C@@H]1C2CC[C@@]2(C)C1CC[C@@H]2O (some centres not stated)	15.1%	0% (active)	65.2	24.1%	25.3%	4.72% (active)	-70.7% (active)			
c1cc[n+](C2c3ccccc3C([n+]3ccccc3)c3ccccc32)cc1 (configuration not stated)	50.6%		75.3	92.5%	30.4%	77.1%	106%	46.8	95%	
N#C/C(=C\c1cc(O)c(O)c(O)c1)C(N)=O	72.9%	19.6%	45.7	110%	122%	107%	102%		98.2%	110%
COc1ccc(C(C)C=O)cc1 (configuration not stated)	102%		110	109%	116%	108%	104%	109	117%	
O=C(NCO)c1ccccc1	98.3%		109	104%	97.2%	104%	109%	108	104%	111%
O=S(=O)(O)c1ccc(Cl)c(Cl)c1	99.8%		106	103%	122%	123%	106%	114	112%	120%
NCCCN	101%		90	105%	113%	111%	112%	104	107%	104%
CCCCCCCCO	102%		80.1	111%	114%	107%	102%	100	101%	111%
CC1=C(/C=C/C(C)=C/C=C/C(C)=C/CO)C(C)(C)CCC1	94.8%		112	114%	117%		103%	101	108%	105%
CC(=O)OCCO	107%		100	113%	113%	110%	110%	101	102%	115%
Cc1ccc(S(=O)(=O)O)c(C)c1	95.2%		86.5	95.7%	103%	110%	104%	105	104%	93.8%
COc1ccc(C)cc1OC	99%		104	108%	99.8%	102%	101%	102	114%	114%
C=CCCCCCCCCCOC(C)=O	91.4%	101%	103	104%		103%	107%		103%	99.7%
CC(=O)OCC1=CC2OC(=O)C3=COC(OC4OC(CO)C(O)C(O)C4O)C1C32 (configuration not stated)	120%	114%	129	108%	71.3%	112%	32.9%		111%	
Oc1ccc(Cc2ccccc2)c2cccnc12	5.04% (active)		23.1	19.9%	-4.71% (active)	28.9%	0.0508% (active)	15.5	37.2%	
CC(=O)c1sc2c(c1OC(=O)c1ccc(Cl)cc1Cl)c(=O)n(-c1ccccc1)c(=S)n2-c1ccccc1	-10.4% (active)	-43.1% (active)		5.36% (active)		24.1%	7.59% (active)			-26.8% (active)
O=C1c2ccccc2C(=O)c2c1ccc(C(=O)O)c2[N+](=O)[O-]	76.1%		96	108%	105%	115%	103%	100	102%	82.5%

Compound	growth (SR leukemia)	growth (RPMI-8226 leukemia)	growth (OVCAR-4 ovarian) [%]	growth (SK-OV-3 ovarian)	growth (IGROV1 ovarian)	growth (OVCAR-3 ovarian)	growth (NCI/ADR-RES ovarian)	growth (OVCAR-8 ovarian) [%]	growth (OVCAR-5 ovarian)	growth (HS 578T breast)
CCNCCCCNCCCCNCCCCNCCCCNCC	68.5%	82.4%		118%		93.4%	122%		108%	76.2%
Oc1ccc2c(c1)OCC1(O)Cc3cc(O)c(O)cc3C21 (configuration not stated)	78.4%	62.5%	38.2	193%	75.3%	93.7%	91.7%		96.3%	102%
O=C(O)CCC(NC(=O)OCc1ccccc1)C(=O)O (configuration not stated)	97.5%	107%	106	82.4%		103%	107%		105%	107%
COc1cc2cc(c1Cl)N(C)C(=O)C[C@H](OC(=O)[C@H](C)N(C)C(C)=O)[C@]1(C)O[C@H]1[C@H](C)[C@@H]1C[C@@](O)(NC(=O)O1)[C@H](OC)C=C/C=C(\C)C2	10.2%	-4.44% (active)		36.1%		-42.8% (active)	3.31% (active)		32.4%	9.98% (active)
CC1=NN(c2ccccc2)C(=O)/C1=C\N1CC(=O)NC1=S	89.1%		102	101%	106%		103%	102	119%	
CO[C@H]1C[C@@H]2CC[C@@H](C)[C@@](O)(O2)C(=O)C(=O)N2CCCC[C@H]2C(=O)O[C@H]([C@H](C)C[C@@H]2CC[C@@H](O)[C@H](OC)C2)CC(=O)[C@H](C)C=C(C)[C@@H](O)[C@@H](OC)C(=O)[C@H](C)C[C@H](C)/C=C/C=C/C=C1C	23.7%	23.8%	33.3	45.1%	11.9%	55.1%	-10.4% (active)		-6.29% (active)	
Cc1c(O)cccc1O	84%		108	97.1%	159%	109%	94.2%	106	106%	102%
c1ccc(/C(=N\N=C(/c2ccccc2)c2cccs2)c2cccs2)cc1	87.3%		97.1	105%	105%	99.7%	102%	95	98.5%	105%
CC(=O)Nc1cccc(NC(C)=O)n1	123%		112	101%		112%	131%	105	143%	102%
O=C(O)COCC(=O)O	95.3%		88.6	111%	105%	103%	106%	98.2	107%	117%
CC1CC(O)CC(C)(C)C1 (configuration not stated)	106%		116	103%	103%	93.5%	110%	102	97.1%	
CSC[C@H](NC(=O)COc1cccc2cnccc12)C(=O)NC(Cc1ccccc1)C(O)C(=O)N1CSC[C@H]1C(=O)NC(C)(C)C (some centres not stated)	84.5%	102%		115%			106%		91.7%	86.8%
Brc1cnc2ccccc2c1	103%		118	111%	107%		102%	104	96.3%	
O=P(O)(O)OCC(O)CO (configuration not stated)	99.6%		88.3	106%		112%	106%	109	101%	106%
CCCC(C)OCC(=O)O (configuration not stated)	94.5%		84.8	113%	105%	108%	107%	97.2	108%	117%
C/C=C/CC(C)C(O)C1C(=O)NC(CC)C(=O)N(C)CC(=O)N(C)C(CC(C)C)C(=O)NC(C(C)C)C(=O)N(C)C(CC(C)C)C(=O)NC(C)C(=O)NC(C)C(=O)N(C)C(CC(C)C)C(=O)N(C)C(CC(C)C)C(=O)N(C)C(C(C)C)C(=O)N1C (configuration not stated)	-0.0306% (active)		29.9	40.4%	43.9%	17.4%	31.9%	38.1	32%	45.8%
CCC1NC(=O)C(NC(=O)c2ncccc2O)C(C)OC(=O)C(c2ccccc2)NC(=O)C2CC(=O)CCN2C(=O)C(Cc2ccc(N(C)C)cc2)N(C)C(=O)C2CCCN2C1=O (configuration not stated) (tested in a mixture with another compound) ({Picolinoyl(3-OH)}-T[Abu]P[ξNMePhe(4-NMe2)][ξPip(4-oxo)][Phg]; ester 1-C; configuration not given here)	52.1%	34.1%	48.1	95.5%	64%	63.1%	179%			
